PubChem BioAssay (Tox21)
Results filed as inconclusive are left out. A call without a number means that no potency is given here. Activity calls are given as the source filed them. Unless noted, calls come from the whole dose curve; as a rule, active = well fitted curve in the direction sought with a large enough effect in the repeat runs; inconclusive = weak or mixed curves; inactive = no such curve, though single readings can be large; an effect the other way counts as inactive or inconclusive.

Tests used:
[1] = biological target: Estrogen receptor beta (Homo sapiens) (UniProt Q92731); test: qHTS assay to identify small molecule agonists of the estrogen receptor beta (ER-beta) signaling pathway (AID 1259377; active = well fitted activation curve with a large enough effect in the signal ratio in the repeat runs, not every such curve was filed as active; the % refers to the signal ratio)
In short: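 ER-beta-UAS-bla HEK293T (GripTite) cells carrying a UAS-driven beta-lactamase reporter, in medium with 2% charcoal-stripped FBS, were exposed to compounds for 16 hr at 37C; LiveBLAzer B/G FRET substrate was then added and fluorescence read after 2 hours at room temperature.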

[2] = qHTS assay to identify small molecule agonists of the androgen receptor (AR) signaling pathway in the presence of an antagonist - cell viability counter screen (AID 1259379);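 note: MDA-kb2 human breast cancer cells carrying an MMTV luciferase reporter; series mostly up to about 92 µM; nearly all actives have a fitted effect of over 25% in size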
In short: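 Fluorescence from CellTiter-Fluor, added after 15 hr and read 1 hr later, gave cell viability. Cells were MDA-kb2 exposed to compounds (15 concentrations) in the presence of 3.0uM nilutamide at 37C, 0% CO2.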

[3] = qHTS assay to identify small molecule agonists or antagonists of the thyroid stimulating hormone receptor (TSHR) signaling pathway - wild type cell line counter screen (AID 1259384; calls by dose curve)
In short: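 Wild-type Hek293 cells, 800/well, 18 h at 37C, then compound with Ro20-1724 for 30 min RT. cAMP by HTRF (cAMP-d2/anti-cAMP cryptate), 1 h RT, fluorescence read. 15 concentrations, triplicates.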

[4] = biological target: Thyrotropin receptor (Homo sapiens) (UniProt P16473); test: qHTS assay to identify small molecule antagonists of the thyroid stimulating hormone receptor (TSHR) signaling pathway (AID 1259385; calls by dose curve; note: nearly all actives have a fitted effect of over 20% in size)
In short: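 TSHR-HEK293 cells (800/well) plated 18 h, then compounds with Ro20-1724 and TSH at 1.5 ng/mL final, 30 min at room temperature. cAMP quantified by HTRF (cAMP-d2/anti-cAMP-cryptate, 1 h); 15 concentrations in triplicate.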

[5] = qHTS assay to identify small molecule agonists of the estrogen receptor alpha (ER-alpha) signaling pathway in the presence of an antagonist - cell viability counter screen (AID 1259386);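 note: series mostly up to about 92 µM; cells exposed to compounds for 22 h at 37 °C before the viability read; nearly all actives have a fitted effect of over 30% in size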
In short: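 Cells are starved of estrogens for 5 days in charcoal-stripped serum, seeded for 24hr and co-treated with ICI-182,780 (10.0nM final) and test compounds. After 22hr at 37C, viability is read as CellTiter-Fluor fluorescence.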

[6] = biological target: Progesterone receptor (Homo sapiens) (UniProt P06401); test: qHTS assay to identify small molecule agonists of the progesterone receptor (PR) signaling pathway (AID 1346784; calls by dose curve; note: nearly all actives have a fitted effect of over 30% in size; note: potency is the fitted concentration of half-maximal effect)
In short: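 PR-UAS-bla HEK 293T cells carrying a UAS-driven beta-lactamase reporter were seeded in medium with 2% charcoal-stripped FBS, preincubated 6 hr at 37C, then exposed to compounds in DMSO for 16 hr; agonism was read by LiveBLAzer B/G FRET fluorescence.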

[7] = biological target: Progesterone receptor (Homo sapiens) (UniProt P06401); test: qHTS assay to identify small molecule antagonists of the progesterone receptor (PR) signaling pathway (AID 1346795; active = well fitted inhibition curve with a large enough effect in the signal ratio in the repeat runs, not every such curve was filed as active; the % refers to the signal ratio; note: potency is the fitted concentration of half-maximal effect)
In short: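 PR-UAS-bla HEK293T cells carrying a UAS-driven beta-lactamase reporter were plated in medium with 2% charcoal-stripped FBS and rested 6 hr at 37C. Compounds were added with 1 nM R5020 (final) for 16 hr, then FRET substrate loaded 2 hr at room temperature.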

[8] = qHTS assay to identify small molecule antagonists of the progesterone receptor (PR) signaling pathway - cell viability counter screen (AID 1346798); note: nearly all actives have a fitted effect of over 50% in size; note: potency is the fitted concentration of half-maximal effect
In short: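 PR-UAS-bla HEK293T cells in medium with 2% charcoal-stripped FBS were treated with compounds plus R5020 for 16 hr at 37C. Cell viability was then read by CellTiter-Glo luminescence after 30 min at room temperature in the same wells.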

[9] = qHTS assay to identify small molecule agonists of the progesterone receptor (PR) signaling pathway - cell viability counter screen (AID 1346799; calls by dose curve; note: nearly all actives have a fitted effect of over 45% in size)
In short: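 PR-UAS-bla HEK293T cells, 3,000 per well in medium with 2% charcoal-stripped FBS, were preincubated 6 hr at 37C, then exposed to compounds for 16 hr; viability was read as CellTiter-Glo luminescence after 30 min at room temperature.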

[10] = qHTS assay to identify small molecule agonists of the TGF-beta/Smad signaling pathway - cell viability counter screen (AID 1346829); note: top concentration of the series differs between compounds; nearly all actives have a fitted effect of over 45% in size
In short: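 SBE-bla HEK 293T cells plated overnight, compound exposure 5 hr at 37 C. Viability read in the same wells by CellTiter-Glo luminescence after 30 min at room temperature, following the beta-lactamase read.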

[11] = qHTS assay to identify small molecule agonists of the TGF-beta/Smad signaling pathway (AID 1346859; active = well fitted activation curve with a large enough effect in the signal ratio in the repeat runs, not every such curve was filed as active; the % refers to the signal ratio; note: series mostly up to about 77 µM)
In short: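 HEK 293T cells stably carrying a beta-lactamase reporter driven by the Smad binding element were seeded overnight, exposed to DMSO-dissolved compounds for 5 hr at 37 C, 5% CO2, then loaded with FRET substrate for 2 hr at room temperature.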

[12] = biological target: Thyrotropin-releasing hormone receptor (Homo sapiens) (UniProt P34981); test: qHTS assay to identify small molecule antagonists of the thyrotropin-releasing hormone receptor (TRHR) signaling pathway (AID 1346877; active = well fitted inhibition curve with a large enough effect in the repeat runs, not every such curve was filed as active; note: series mostly up to about 51 µM)
In short: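 Cells (TRHR-HEK293) are plated and kept 18 h at 37 °C/5% CO2. A calcium-sensitive dye is added for 2 h, compound follows for 5 min at room temperature, and TRH is then given at 1 nM final.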

[13] = biological target: Thyrotropin-releasing hormone receptor (Homo sapiens) (UniProt P34981); test: qHTS assay to identify small molecule agonists of the thyrotropin-releasing hormone receptor (TRHR) signaling pathway (AID 1346891; calls by dose curve; note: series mostly up to about 58 µM)
In short: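 TRHR-expressing HEK293 cells were plated 18 h at 37 °C/5% CO2, loaded with calcium dye 2 h at 37 °C, then given compound in DMSO; fluorescence was read kinetically for 3 min at 1 s intervals.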

[14] = Human pregnane X receptor (PXR) small molecule agonists, qHTS cell viability counter screen (AID 1346977); note: nearly all actives have a fitted effect of over 50% in size
In short: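 PXR-Luc HepG2 cells in medium with 5% charcoal-stripped FBS were pre-incubated 5hr, then exposed to compounds for 24hr at 37C. Viability was read in the same wells by CellTiter-Fluor fluorescence, reagent added after 23hr with a 1hr incubation.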

[15] = qHTS assay to identify small molecule agonists of the estrogen receptor beta (ER-beta) signaling pathway - cell viability counter screen (AID 1259380); note: nearly all actives have a fitted effect of over 30% in size
In short: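 Same-well viability counter screen. Cells: ER-beta-UAS-bla HEK293T, plated 6 hr before compound, in 2% charcoal-stripped FBS. Compound exposure 16 hr, 37C; viability by CellTiter-Glo luminescence after 30 min at room temperature.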

[16] = qHTS assay to identify small molecule antagonists of the estrogen receptor beta (ER-beta) signaling pathway - cell viability counter screen (AID 1259382); note: series mostly up to about 92 µM; nearly all actives have a fitted effect of over 55% in size
In short: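 Following a 6 hr plating period, HEK293T cells carrying a UAS-driven beta-lactamase reporter under ER-beta control received compounds and 1nM E2 (final). After 16 hr at 37C and 2 hr substrate loading, CellTiter-Glo luminescence indicated viability.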

[17] = qHTS assay to identify small molecule antagonists of the TGF-beta/Smad signaling pathway - cell viability counter screen (AID 1346824); note: nearly all actives have a fitted effect of over 50% in size
In short: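 SBE-bla HEK 293T cells, incubated overnight, then compound plus 0.25 ng/mL TGF-beta1 (stock added) for 5 hr at 37 C. Viability was read in the same wells by CellTiter-Glo luminescence after 30 min at room temperature.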

[18] = biological target: Estrogen receptor (Homo sapiens) (UniProt P03372); test: qHTS assay to identify small molecule agonists of the estrogen receptor alpha (ER-alpha) signaling pathway in the presence of an antagonist (AID 1259383; calls by dose curve; note: top concentration of the series differs between compounds; nearly all actives have a fitted effect of over 15% in size)
In short: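 Cells are hormone-deprived for 5 days (charcoal-stripped FBS, no phenol red), plated for 24hr, spiked with 10.0nM ICI-182,780, then dosed at 15 concentrations. After 22hr at 37C, ONE-Glo luminescence reports ERE-luciferase activity.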

[19] = biological target: Androgen receptor (Homo sapiens) (UniProt P10275); test: qHTS assay to identify small molecule agonists of the androgen receptor (AR) signaling pathway in the presence of an antagonist (AID 1259381; calls by dose curve; note: nearly all actives have a fitted effect of over 15% in size)
In short: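 Cells are MDA-kb2 (human breast carcinoma, MMTV-luc, AR/GR responsive). Nilutamide is present at 3.0uM final throughout; compounds are added at 15 concentrations and incubated 16hr at 37C before ONE-Glo luminescence detection.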

Sequence of Thyrotropin-releasing hormone receptor (Homo sapiens) (P34981 whole entry, looked up): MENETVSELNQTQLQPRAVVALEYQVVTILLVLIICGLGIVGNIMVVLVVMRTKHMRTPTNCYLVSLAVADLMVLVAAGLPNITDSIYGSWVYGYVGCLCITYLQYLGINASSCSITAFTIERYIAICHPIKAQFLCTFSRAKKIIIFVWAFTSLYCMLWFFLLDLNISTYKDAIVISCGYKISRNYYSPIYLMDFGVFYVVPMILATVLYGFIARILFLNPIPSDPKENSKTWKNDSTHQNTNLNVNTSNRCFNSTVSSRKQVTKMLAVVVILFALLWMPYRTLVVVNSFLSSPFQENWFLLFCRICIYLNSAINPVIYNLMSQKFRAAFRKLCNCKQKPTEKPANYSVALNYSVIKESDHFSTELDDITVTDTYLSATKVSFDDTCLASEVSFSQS
Sequence of Thyrotropin receptor (Homo sapiens) (P16473 whole entry, looked up): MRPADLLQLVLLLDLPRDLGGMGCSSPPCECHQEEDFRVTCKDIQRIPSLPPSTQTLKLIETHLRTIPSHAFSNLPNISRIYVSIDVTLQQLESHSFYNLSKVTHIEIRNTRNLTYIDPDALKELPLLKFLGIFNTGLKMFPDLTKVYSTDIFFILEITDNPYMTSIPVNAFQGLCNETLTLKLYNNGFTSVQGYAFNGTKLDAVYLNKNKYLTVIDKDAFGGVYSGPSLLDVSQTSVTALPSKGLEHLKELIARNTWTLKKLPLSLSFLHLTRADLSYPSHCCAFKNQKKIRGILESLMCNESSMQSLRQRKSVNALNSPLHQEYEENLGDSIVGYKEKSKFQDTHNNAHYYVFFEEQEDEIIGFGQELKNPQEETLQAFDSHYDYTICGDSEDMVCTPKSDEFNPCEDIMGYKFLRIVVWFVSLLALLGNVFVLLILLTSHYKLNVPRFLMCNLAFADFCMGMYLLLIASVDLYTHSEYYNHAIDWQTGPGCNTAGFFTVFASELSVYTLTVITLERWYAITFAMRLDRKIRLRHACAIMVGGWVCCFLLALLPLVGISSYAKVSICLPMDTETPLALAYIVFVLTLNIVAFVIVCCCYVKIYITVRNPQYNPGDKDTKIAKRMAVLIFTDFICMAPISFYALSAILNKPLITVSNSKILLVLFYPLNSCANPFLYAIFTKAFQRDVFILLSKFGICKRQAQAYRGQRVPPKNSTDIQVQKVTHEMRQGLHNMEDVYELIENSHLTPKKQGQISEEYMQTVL
Sequence of Estrogen receptor beta (Homo sapiens) (Q92731 whole entry, looked up): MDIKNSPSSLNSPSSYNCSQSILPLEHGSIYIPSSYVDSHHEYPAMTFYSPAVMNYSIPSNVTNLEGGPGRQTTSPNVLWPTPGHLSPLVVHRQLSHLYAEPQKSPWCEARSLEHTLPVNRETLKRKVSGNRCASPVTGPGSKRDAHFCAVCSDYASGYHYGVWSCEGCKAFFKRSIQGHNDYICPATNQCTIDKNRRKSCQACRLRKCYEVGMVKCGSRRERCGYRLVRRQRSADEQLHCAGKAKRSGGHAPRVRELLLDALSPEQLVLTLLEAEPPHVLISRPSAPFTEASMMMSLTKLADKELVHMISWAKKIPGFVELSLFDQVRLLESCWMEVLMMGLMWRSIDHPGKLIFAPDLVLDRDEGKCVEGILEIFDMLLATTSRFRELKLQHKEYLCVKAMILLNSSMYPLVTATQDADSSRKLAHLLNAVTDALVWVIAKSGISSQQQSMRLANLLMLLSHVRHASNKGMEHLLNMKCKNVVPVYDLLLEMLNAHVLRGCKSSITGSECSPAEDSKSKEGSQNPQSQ
Sequence of Estrogen receptor (Homo sapiens) (P03372 whole entry, looked up): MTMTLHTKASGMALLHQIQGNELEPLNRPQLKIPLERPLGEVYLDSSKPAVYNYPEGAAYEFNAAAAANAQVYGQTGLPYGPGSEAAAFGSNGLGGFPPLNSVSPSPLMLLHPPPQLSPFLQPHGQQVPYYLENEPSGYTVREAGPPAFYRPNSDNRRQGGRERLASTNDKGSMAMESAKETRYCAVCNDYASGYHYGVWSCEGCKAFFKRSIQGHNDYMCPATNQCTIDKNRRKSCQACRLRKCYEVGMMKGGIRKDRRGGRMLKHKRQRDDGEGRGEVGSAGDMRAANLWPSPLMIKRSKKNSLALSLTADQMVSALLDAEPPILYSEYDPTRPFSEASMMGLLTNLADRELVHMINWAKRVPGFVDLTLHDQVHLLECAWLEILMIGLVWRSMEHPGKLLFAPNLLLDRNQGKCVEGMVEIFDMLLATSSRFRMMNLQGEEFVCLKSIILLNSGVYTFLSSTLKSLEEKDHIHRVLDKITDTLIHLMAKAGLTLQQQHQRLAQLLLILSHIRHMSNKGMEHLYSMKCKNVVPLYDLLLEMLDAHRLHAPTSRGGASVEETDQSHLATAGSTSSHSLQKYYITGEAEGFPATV
Sequence of Androgen receptor (Homo sapiens) (P10275 whole entry, looked up): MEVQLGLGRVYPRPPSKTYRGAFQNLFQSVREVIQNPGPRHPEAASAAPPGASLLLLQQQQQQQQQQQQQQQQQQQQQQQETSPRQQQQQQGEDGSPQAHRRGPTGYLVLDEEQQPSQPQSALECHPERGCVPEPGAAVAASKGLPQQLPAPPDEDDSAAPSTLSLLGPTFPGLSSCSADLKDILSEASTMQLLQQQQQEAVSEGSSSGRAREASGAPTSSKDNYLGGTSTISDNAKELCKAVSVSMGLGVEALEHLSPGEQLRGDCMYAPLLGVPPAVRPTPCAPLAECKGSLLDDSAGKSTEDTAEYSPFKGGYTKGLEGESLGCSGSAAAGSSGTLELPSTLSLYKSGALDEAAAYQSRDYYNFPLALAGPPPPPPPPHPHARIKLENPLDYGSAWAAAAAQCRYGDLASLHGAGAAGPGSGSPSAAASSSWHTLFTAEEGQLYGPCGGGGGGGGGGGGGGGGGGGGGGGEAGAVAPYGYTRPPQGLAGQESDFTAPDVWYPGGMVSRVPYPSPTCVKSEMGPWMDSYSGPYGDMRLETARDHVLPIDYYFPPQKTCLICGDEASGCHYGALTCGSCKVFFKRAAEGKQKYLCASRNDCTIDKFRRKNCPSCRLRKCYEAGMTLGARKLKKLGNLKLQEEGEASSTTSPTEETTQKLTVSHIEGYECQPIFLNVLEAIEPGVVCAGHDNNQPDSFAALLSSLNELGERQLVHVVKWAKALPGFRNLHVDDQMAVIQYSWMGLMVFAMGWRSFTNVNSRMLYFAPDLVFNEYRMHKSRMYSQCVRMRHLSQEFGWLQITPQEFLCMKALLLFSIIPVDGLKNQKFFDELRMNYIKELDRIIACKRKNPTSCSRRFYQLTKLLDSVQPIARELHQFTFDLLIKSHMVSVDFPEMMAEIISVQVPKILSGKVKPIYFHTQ
Sequence of Progesterone receptor (Homo sapiens) (P06401 whole entry, looked up): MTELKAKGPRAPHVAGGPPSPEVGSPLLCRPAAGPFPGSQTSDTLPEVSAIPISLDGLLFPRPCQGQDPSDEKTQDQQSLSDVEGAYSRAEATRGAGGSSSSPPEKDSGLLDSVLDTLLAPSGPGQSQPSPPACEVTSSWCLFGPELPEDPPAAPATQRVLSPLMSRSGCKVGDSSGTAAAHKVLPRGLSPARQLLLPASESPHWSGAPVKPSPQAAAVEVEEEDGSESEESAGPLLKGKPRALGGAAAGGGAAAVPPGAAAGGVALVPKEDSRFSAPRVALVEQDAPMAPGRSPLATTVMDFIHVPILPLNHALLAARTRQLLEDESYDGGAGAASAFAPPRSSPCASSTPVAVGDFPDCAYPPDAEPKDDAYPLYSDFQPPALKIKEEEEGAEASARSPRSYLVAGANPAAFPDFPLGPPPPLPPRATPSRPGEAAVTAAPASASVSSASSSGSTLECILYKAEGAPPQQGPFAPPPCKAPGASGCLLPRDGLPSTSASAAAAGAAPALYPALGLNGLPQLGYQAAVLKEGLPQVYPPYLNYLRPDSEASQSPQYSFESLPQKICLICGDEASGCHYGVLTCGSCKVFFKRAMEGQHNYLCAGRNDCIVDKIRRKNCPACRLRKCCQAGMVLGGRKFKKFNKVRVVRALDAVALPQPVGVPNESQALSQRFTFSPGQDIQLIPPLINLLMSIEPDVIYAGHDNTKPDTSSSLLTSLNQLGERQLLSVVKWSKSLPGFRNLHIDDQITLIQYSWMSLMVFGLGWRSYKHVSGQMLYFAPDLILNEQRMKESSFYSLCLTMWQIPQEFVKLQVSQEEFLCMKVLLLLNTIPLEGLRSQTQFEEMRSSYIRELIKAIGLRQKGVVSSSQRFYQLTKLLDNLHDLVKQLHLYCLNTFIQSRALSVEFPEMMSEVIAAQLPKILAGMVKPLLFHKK

Row | Structure (SMILES) | Potency [1] | Potency [2] | Potency [3] | Potency [4] | Potency [5] | Potency [6] | Potency [7] | Potency [8] | Potency [9] | Potency [10] | Potency [11] | outcome [12] | outcome [13] | Potency [14] | Potency [15] | Potency [16] | outcome [17] | Potency [18] | Potency [19]
1 | CCCCCCC(O)CCCCCCCCCCC(=O)OC (stereo not given) | inactive | inactive | inactive | inactive | inactive | inactive | inactive | inactive | inactive | inactive | inactive | inactive | inactive | inactive |  |  |  |  | 
2 | CC(C(=O)O)c1ccc(C(=O)c2cccs2)cc1 (stereo not given) | inactive | inactive |  |  | inactive | inactive | inactive | inactive | inactive | inactive | inactive | inactive |  | inactive | inactive | inactive | inactive |  | 
3 | CSSc1ccoc1C | inactive | inactive | inactive | inactive | inactive | inactive | inactive | inactive | inactive |  | inactive | inactive | inactive | inactive | inactive | inactive | inactive |  | 
4 | CC(C)Cc1ccc(CC(=O)O)cc1 | inactive | inactive |  |  | inactive | inactive |  | 29.8 µM (active) |  | inactive | inactive | inactive | inactive | inactive | inactive | inactive |  |  | 
5 | CCCCCCCC/C=C\CCCCCCCC(=O)OCCO | inactive | inactive | inactive | inactive |  |  | inactive | inactive | inactive | inactive | inactive | inactive | inactive | inactive |  |  | inactive | inactive | 
6 | COC(=O)C1=C(C)NC(C)=C(C(=O)OC(C)(C)CN(C)CCC(c2ccccc2)c2ccccc2)C1c1cccc([N+](=O)[O-])c1 (stereo not given) | inactive |  | inactive |  | inactive |  | 6.68 µM (active) |  |  | inactive | inactive | inactive | inactive |  | inactive |  | inactive | inactive | inactive
7 | CC(C)c1ccc(C(=O)N=C(N)N)cc1S(C)(=O)=O | inactive | inactive | inactive |  | inactive | inactive | inactive | inactive | inactive | inactive | inactive |  |  |  | inactive |  | inactive | inactive | 
8 | CCOCCC(=O)OCC | inactive | inactive |  |  | inactive |  | inactive | inactive | inactive | inactive | inactive | inactive |  | inactive | inactive | inactive | inactive | inactive | 
9 | C=Cc1ccc(OC(C)=O)cc1 |  | inactive | inactive | inactive |  | inactive | inactive | inactive | inactive | inactive | inactive |  |  |  | inactive | inactive | inactive | inactive | inactive
10 | OCC(CO)n1cnc(-c2ccc(F)cc2)c1-c1ccnc(Oc2ccccc2)n1 | inactive | inactive |  |  | inactive | inactive | inactive | inactive | inactive | inactive | inactive | inactive | inactive | inactive | inactive | inactive | inactive | inactive | 
11 | O=C1NC(=O)c2cccc3cccc1c23 | inactive | inactive | inactive | inactive | inactive |  |  |  | inactive | inactive |  | inactive | inactive | inactive |  | inactive | inactive | inactive | 
12 | CCOC(=O)Oc1ccc(CCNC(=O)[C@H](CCSC)NC(C)=O)cc1OC(=O)OCC |  | inactive | inactive | inactive | inactive | inactive | inactive | inactive | inactive | inactive |  |  |  | inactive | inactive | inactive | inactive | inactive | inactive
13 | C=C(C)c1ccccc1 | inactive | inactive | inactive |  | inactive | 15.4 µM (active) | inactive | inactive |  | inactive |  | inactive | inactive | inactive | inactive | inactive | inactive |  | 
14 | c1ccc(CCCc2ccncc2)cc1 | inactive | inactive | inactive | inactive | inactive |  |  |  |  | inactive |  | inactive |  | inactive | inactive | inactive | inactive | inactive | 
15 | CCC(=O)OCc1ccc(OC)cc1 | inactive | inactive | inactive | inactive | inactive | inactive | inactive | inactive | inactive | inactive | inactive | inactive | inactive | inactive | inactive |  |  |  | 
16 | Cc1cccc(C)c1NC(=O)c1cc(S(N)(=O)=O)c(Cl)cc1O | inactive | inactive | inactive | inactive | inactive | inactive | inactive |  | inactive |  | inactive | inactive | inactive | inactive | inactive | inactive | inactive |  | 
17 | Nc1nc(-c2ccc([N+](=O)[O-])cc2)cs1 | inactive | inactive | inactive | inactive |  |  |  | inactive | inactive |  | inactive | inactive |  | inactive | inactive | inactive | inactive |  | 
